# An excerpt weighted towards active compounds, which were near 8.7% of everything screened.
# VACV Venus inh – vaccinia inhibition (Venus reporter). Potency, µM (top dose mostly 36.5 µM), without a hit: top-dose activity change, negative = inhibition, usual class: inhibitors. Vaccinia virus Venus reporter expression, fluorescence. hit rate 0.46% among 330,000; calls by dose curve; tested in A549 cells; further: nearly all actives have a fitted effect of over 30% in size
# AMA1-RON2 inh – inhibitors of Plasmodium falciparum AMA1-RON2 interaction. AlphaScreen AMA1-biotinylated RON2 peptide binding. Potency, µM (series often up to 58.2 µM), for the others: top-dose activity change, negative = inhibition, hits mostly inhibitors. hit rate 0.2% among 360,000. AID 720542;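 further: 0% = vehicle wells and -100% = peptide control; nearly all actives have a fitted effect of over 45% in size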
#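 AMA1 (3D7) with his tag at 25 nM final met compounds first, then biotinylated RON2 peptide at 25 nM; detection used donor plus acceptor beads, 10 µg/mL apiece, read by AlphaScreen after 30 min at room temperature.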
# Pf growth 96h – P. falciparum growth inhibition at 96 hour, primary screen for plastid delayed-death inhibitors | P. falciparum luciferase reporter growth, 96 h | Potency, µM (titrated, usually from 28.7 µM), without a hit: top-dose activity change, negative = inhibition, actives largely listed as inhibitors | hit rate 6.9% among 320,000
#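 Two parasite generations (96 h, 37 C, 5% CO2) of compound exposure in infected erythrocytes (0.05% parasitemia, 2% hematocrit). Luciferase-reporter P. falciparum; decreased luminescence indicates inhibited growth, aimed at apicoplast-acting delayed death.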
# Vaccinia mCherry – vaccinia inhibition (mCherry reporter) | Vaccinia virus mCherry reporter infection, fluorescence | Potency, µM (series often up to 36.5 µM), inactives show top-dose activity change, negative = inhibition, hits mostly inhibitors | hit rate 0.63% among 310,000; calls by dose curve; tested in A549 cells; further: nearly all actives have a fitted effect of over 35% in size
# Pf growth 48h – inhibits P. falciparum growth in the first generation, 48 h | P. falciparum luciferase growth in erythrocytes, 48 h | hit rate 5.9% among 310,000 | Potency, µM (highest dose often 28.7 µM), for the others: top-dose activity change, negative = inhibition, hits mostly inhibitors
#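 Compounds are pin-transferred into medium, infected erythrocytes (2% hematocrit, 0.1% parasitemia final) are added, and plates sit one parasite generation at 37 C in 5% CO2. Detection reagent is then added and luminescence measured.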
# Active calls of the source: *; i = inactive; u = inconclusive; x = no result given; [ ] = dose if it differs, or a comment. Unless noted, the call rests on the fitted dose curve; in most records, active means well fitted curve in the direction sought with a large enough effect; inconclusive means small, poorly fitted or top-dose-only effect, or another doubt; inactive means no such curve, though single readings can be large; an effect the other way counts as inactive or inconclusive. Unless noted, on the % scale 0 is the no-effect control and ±100 the full control effect; potency means the concentration at half of the fitted maximal effect.
SMILES,VACV Venus inh,AMA1-RON2 inh,Pf growth 96h,Vaccinia mCherry,Pf growth 48h
C=CCc1ccccc1OCC(O)CNC (stereo not drawn),6%,-20%,1.2µM*,-11%,x
CCOC(=O)c1[nH]c(C)c(C(=O)OC)c1C,-9%,-3%,102%,-2%,92%
COc1ccc2[nH]c(=O)c(CN(Cc3nnnn3Cc3ccco3)C3CCCCC3)cc2c1,3%,u,5.2µM*,-18%,u
Cc1ccc(-n2c(SCc3ccc(C#N)cc3)nnc2-c2ccccn2)cc1,x,7%,10µM*,x,u
O=[N+]([O-])c1ccc(O)c(C2=NNC(c3ccccc3F)C2)c1 (stereo not drawn),11µM*,64%,22%,u,0%
CCC(C(=O)Nc1cc(OC)cc(OC)c1)n1nc(-c2ccc(C)c(C)c2)ccc1=O (stereo not drawn),-18%,x,x,-22%,x
COc1ccc(C2c3ccc(O)cc3Oc3ncn(Cc4ccco4)c(=N)c32)cc1OC (stereo not drawn),-27%,-16%,-30%,u,u
COc1ccc(C2CC(c3ccccc3)=NN2C(=S)Nc2ccccc2)cc1 (stereo not drawn),-8%,-26%,u,-9%,u
CCOc1ccccc1NC(=O)c1ccc(Cl)c(NC(=O)CC(c2ccccc2)c2ccccc2)c1,-7%,0%,9.3µM*,-2%,u
O=C(Nc1ccc(N2CCN(C(=O)c3ccco3)CC2)cc1)c1ccc2c(c1)OCO2,x,-5%,u,x,13µM*
CCc1ccc(C(=O)c2cn(CC(=O)Nc3ccc(F)cc3)c3cc4c(cc3c2=O)OCO4)cc1,-11%,x,x,-25%,x
CCc1nnc2c(N3CCN(c4cccc(C)c4)C(C)C3)nc3ccccc3n12 (stereo not drawn),-3%,x,x,-15%,x
Cc1cnc2c(C)cccc2c1C,2%,x,x,-8%,x
O=[N+]([O-])c1nn(-c2ccc(Cl)cc2)n(O)c1=NCc1ccncc1,x,8%,-19%,x,2.9µM*
COC(=O)c1cccc(C(=O)NCc2nc(-c3ccccc3NC(C)=O)oc2C)c1,8%,x,x,-7%,x
c1ccc(Cn2c(-c3ccccc3)c[n+]3c2SCCC3)cc1,-16%,0%,u,-12%,1µM*
Cc1ccc2nc(-c3cccc(NC(=O)CSc4ccc(Cl)cc4)c3)oc2c1,-20%,x,x,-13%,x
CCN(CC)C(=O)C1CCN(C(=O)c2cnn(-c3ccccc3)c2-n2cccc2)CC1,2%,x,x,-7%,x
CCOC(=O)c1c(NC(=O)CSc2nc3ccccc3c(=O)n2-c2ccc(F)cc2)sc(C(C)=O)c1C,x,0%,3.3µM*,x,4.1µM*
CC(C)OC(=O)c1ccc(NC(=O)c2cccc(-n3cnnn3)c2)cc1,x,4%,u,x,12µM*
CSc1nc(NCCCO)c2c3c(sc2n1)CN(C)CC3,x,3%,5.2µM*,x,u
CC1(C)N=C(N)N=C(N)N1c1ccc(F)cc1F,-8%,6%,9.3µM*,x,u
O=C(Nc1ccccc1)c1cccc(N2CCCS2(=O)=O)c1,0%,x,x,-2%,x
Cc1cccn2c(=O)c(C(=O)NCCCN3CC(C)CC(C)C3)c(O)nc12 (stereo not drawn),-2%,-2%,0.83µM*,-16%,2.1µM*
Cc1ccccc1Nc1nc(N)nc(COC(=O)CCNS(=O)(=O)c2ccccc2)n1,-15%,27%,u,-10%,12µM*
SMILES,VACV Venus inh,AMA1-RON2 inh,Pf growth 96h,Vaccinia mCherry,Pf growth 48h
CCN(CC)CCN1C(=O)c2ccccc2NC1c1ccc(F)cc1 (stereo not drawn),x,11%,u,x,u
COc1ccc(S(=O)(=O)c2cnc3ccc(OC)cc3c2N2CCC3(CC2)OCCO3)cc1,-22%,-7%,8.3µM*,-10%,u
COCCCNC(=O)C1CCC(CNS(=O)(=O)c2ccc(C)cc2)CC1 (stereo not drawn),x,x,77%[5.75 µM],x,10µM*
NC(=O)[C@@H]1CC2(CC(c3cccc(NC(=O)COc4ccc(Cl)cc4)c3)=NO2)CN1C(=O)c1ccccc1 (stereo partly drawn),u,-11%,13µM*,-15%,10µM*
O=C(CCNS(=O)(=O)c1ccc2c(c1)CCN2C(=O)C1CC1)N1CCN(c2cccc(C(F)(F)F)c2)CC1,-3%,x,x,i,x
O=C1c2ccccc2C(=O)C1(CO)c1ccccc1,-5%,4%,-11%,0%,160%
Cc1cc(Cl)ccc1NC(=O)CN1C(=O)CSc2ccc(S(=O)(=O)N(C)C)cc21,-2%,x,x,-15%,x
CCOC(=O)[C@]12Cc3ccccc3[C@H]1N(C(C)C)C(=O)c1cc(OC)ccc12,u,6%,x,u,x
CCOC(=O)Cc1csc(NC(=O)CSc2nnc(C(C)C)n2C)n1,-8%,84%,-12%,-8%,1%
CCOc1ccc(OCC)c(NC(=O)CC2Oc3ccc(C)cc3NC2=O)c1 (stereo not drawn),x,-9%,10µM*,x,x
COc1ccc(-c2cc(C)no2)cc1S(=O)(=O)Nc1cccc(CN2CCCC2)c1,-1%[7.34 µM],14%,-10%,-3%[7.34 µM],15µM*
CN(C)CCNC(=O)CNC(=S)N(CCCN1CCOCC1)Cc1cccs1,-6%,-5%,-18%,-6%,i
COc1ccccc1CN(C)C(=O)C(c1ccccc1)c1ccccc1,-26%,-5%,u,-13%,u
CCc1ccc(C(=O)C(C)CN2CCCCC2)cc1 (stereo not drawn),x,x,1.5µM*,x,-6%
CCN1CCN(c2cc(C(C)C)nc3c(-c4ccccc4)c(C)nn23)CC1,-27%,u,15µM*,u,u
CC(Sc1nc(=O)cc(N)n1CCc1ccccc1)C(=O)Nc1ccc(Cl)cc1 (stereo not drawn),-12%,x,x,-13%,x
CCOC(=O)c1[nH]c(COC(=O)CCCOc2ccccc2)c(C(=O)OCC)c1C,-6%,8%,u,i,13µM*
CC(C)c1ccc(Nc2c(-c3ccc(N(C)C)cc3)nc3cnccn23)cc1,-25%,x,x,u,x
O=C(c1ccoc1)N1CCC2(CC1)Oc1ccc(F)cc1C(=O)C21CC(c2ccccc2)=NO1 (stereo not drawn),-28%,-15%,12µM*,-1%,u
COc1ccccc1CNc1ccc(-c2nc(-c3ccccn3)no2)cc1[N+](=O)[O-],u,x,x,i,x

# From PubChem
